This is part of a sample that, as a whole, favours compounds with a hit. Of some 83,000 tested, about 20% had one in any assay.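 Treatment: one concentration, 48 hours, 96-well format. Scoring: percent growth, with anything below 10 considered active.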 Active and inactive are the calls of the source.
system: ACHN renal; experiment: NCI-60 one-dose screen, 48 h (100 = growth as untreated, 0 = no growth, -100 = all killed); details: 10 µM unless noted

Row | SMILES | growth
1 | CCOC(=O)c1sc(/N=C2\NC(=O)/C(=C/c3ccc(N4CCN(C)CC4)cc3)S2)nc1C | 108% (inactive)
2 | Cc1cc(C)c2nc(Nc3nc(C)c(C)c(=O)[nH]3)nc(C)c2c1 | 23.5% (inactive)
3 | CCOC(=O)C1=C(C)n2nc(CC#N)c(C#N)c2NC1c1ccc(Cl)cc1 (centres undefined) | 90.8% (inactive)
4 | COc1ccc2oc(=O)cc(-c3nc4ccc(N)cc4[nH]3)c2c1 | 79.9% (inactive)
5 | CCOC(=O)NCCc1nc2c([nH]1)c(=O)n(C)c(=O)n2C | 110% (inactive)
6 | NC(=O)C(O)(c1ccccc1)c1ccccc1 | 108% (inactive)
7 | O=C1Nc2ccc(Cl)cc2/C1=N/c1nc(-c2ccc(F)cc2)cs1 | 48.5% (inactive)
8 | Cc1nnc(/N=C2\NC(=O)/C(=C/c3ccsc3)S2)s1 | 106% (inactive)
9 | N#Cc1ccc(C2C3=C(CCCC3=O)OC3=C2C(=O)c2ccccc2C3=O)cc1 (centres undefined) | 66.7% (inactive)
10 | COCCOCCOCc1n(Cc2ccc3ccccc3c2)c2ccccc2[n+]1Cc1ccc2ccccc2c1 | 93.9% (inactive)
11 | CC1(C)CC[C@]2(c3nnc(-c4ccncc4)o3)CC[C@]3(C)C(=CC[C@@H]4[C@@]5(C)CCC(=O)C(C)(C)[C@@H]5CC[C@]43C)[C@@H]2C1 | 88.7% (inactive)
12 | O=c1[nH]c(-c2cccc(F)c2)cc2cc(F)ccc12 | 47% (inactive)
13 | Cc1ccccc1NC(=O)c1sc2nc(C)c(C(C)O)cc2c1N (centres undefined) | 78.3% (inactive)
14 | O=C1NN(c2ccccc2)C(c2ccc(Cl)cc2)N2CCC[C@H]12 (some centres undefined) | 106% (inactive)
15 | COc1ccc(Nc2cc(NC(=O)CNc3cc(OC)c(Cl)c(OC)c3Cl)ncn2)cc1 | 78.8% (inactive)
16 | O=C(Nc1nc(-c2ccccc2Cl)cs1)c1cc(-c2ccc(Br)cc2)nc2ccccc12 | 49.7% (inactive)
17 | Cn1cc(-c2ccc3c(c2)ncn3-c2ccc(CC(=O)Nc3cc(C(C)(C)C)on3)cc2)cn1 | 6.24% (active)
18 | CCOC(=O)CC[C@H](NC(=O)c1ccc(NC)c2ccccc12)C(=O)OCC | 98.8% (inactive)
19 | CCO/C=N/S(=O)(=O)c1cc2c(cc1Cl)NC=NS2(=O)=O | 112% (inactive)

Row | SMILES | growth
20 | C#Cc1ccccc1NC(=O)c1sc2nc3c(cc2c1N)CCCCC3 | 101% (inactive)
21 | COc1ccc(NC(=O)Nc2ccc(Nc3nc(C)cc(Nc4ccc(C)cc4)n3)cc2)cc1 | -99.6% (active)
22 | C[C@]12CC[C@@H]3c4ccc(O)cc4CC[C@H]3[C@@H]1C[C@H](O)C2 | 99.7% (inactive)
23 | O=CN1N=C(c2ccc(Cl)cc2)CC1c1cccc(Nc2ccnc3cc(C(F)(F)F)ccc23)c1 (centres undefined) | 61.2% (inactive)
24 | O=[N+]([O-])c1ccc(N=Nc2c(O)c(N=Nc3cc([N+](=O)[O-])cc([N+](=O)[O-])c3O)cc(N=Nc3cc(S(=O)(=O)O)cc4cc(S(=O)(=O)O)cc(O)c34)c2O)cc1 | 101% (inactive)
25 | CCOCc1nc2ccccc2c(=O)[nH]1 | 105% (inactive)
26 | Nc1n[nH]c2cccc(C#Cc3cccc(NC(=O)c4cc(N5CCOCC5)cc(C(F)(F)F)c4)c3)c12 | 25.3% (inactive)
27 | COc1ccc2[nH]c(=O)c(/C=C/C(=O)c3ccccc3OC)cc2c1 | 38.8% (inactive)
28 | N#Cc1c(-c2ccc(F)cc2)nc(N/N=C/c2cccc(O)c2)nc1N1CCOCC1 | 66.9% (inactive)
29 | COc1ccc2[nH]c3nc4cnccc4cc3c2c1 | 98.3% (inactive)
30 | COc1cc2c(cc1OC)C(Sc1ccc(Cl)cc1)c1c(nc(N)c(C#N)c1N)O2 (centres undefined) | -66.9% (active)
31 | C=C1C(=O)O[C@H]2[C@H]1CCC(/C=N/c1ncc(Br)cc1N)=C\CC[C@@]1(C)O[C@@H]21 | 2.47% (active)
32 | CCCCC1=c2c([nH]c3ccc(OC)cc23)=NC2C=CC=NC12 (centres undefined) | 91.2% (inactive)
33 | COc1ccc(-c2nc(C#N)c(NCC(c3ccc(Cl)cc3)N3CCCCC3)o2)cc1 (centres undefined) | 91.7% (inactive)
34 | CCC[S@@](=O)c1ccc2nc(NC(=O)OC)[nH]c2c1 | 102% (inactive)
35 | CCSc1nc(Cl)c(C#N)c(-c2ccc(F)cc2)n1 | 100% (inactive)
36 | Cc1cccc(C)c1NC(=O)CN(CC(C)C)CC(O)COc1ccccc1 (centres undefined) | 104% (inactive)
37 | CCOC(=O)c1ccc(Nc2ncnc3ccc(NC(=O)c4ccccc4)cc23)cc1 | 93.5% (inactive)

system: A498 renal; experiment: as above; details: 10 µM unless noted

Row | SMILES | growth
38 | CCOC(=O)c1sc(/N=C2\NC(=O)/C(=C/c3ccc(N4CCN(C)CC4)cc3)S2)nc1C | 111% (inactive)
39 | Cc1cc(C)c2nc(Nc3nc(C)c(C)c(=O)[nH]3)nc(C)c2c1 | -9.66% (active)
40 | CCOC(=O)C1=C(C)n2nc(CC#N)c(C#N)c2NC1c1ccc(Cl)cc1 (centres undefined) | 98.6% (inactive)
41 | COc1ccc2oc(=O)cc(-c3nc4ccc(N)cc4[nH]3)c2c1 | 61.5% (inactive)
42 | CCOC(=O)NCCc1nc2c([nH]1)c(=O)n(C)c(=O)n2C | 105% (inactive)
43 | NC(=O)C(O)(c1ccccc1)c1ccccc1 | 84.9% (inactive)
44 | O=C1Nc2ccc(Cl)cc2/C1=N/c1nc(-c2ccc(F)cc2)cs1 | 33.3% (inactive)
45 | Cc1nnc(/N=C2\NC(=O)/C(=C/c3ccsc3)S2)s1 | 87.7% (inactive)
46 | N#Cc1ccc(C2C3=C(CCCC3=O)OC3=C2C(=O)c2ccccc2C3=O)cc1 (centres undefined) | 109% (inactive)
47 | COCCOCCOCc1n(Cc2ccc3ccccc3c2)c2ccccc2[n+]1Cc1ccc2ccccc2c1 | 12% (inactive)
48 | CC1(C)CC[C@]2(c3nnc(-c4ccncc4)o3)CC[C@]3(C)C(=CC[C@@H]4[C@@]5(C)CCC(=O)C(C)(C)[C@@H]5CC[C@]43C)[C@@H]2C1 | 106% (inactive)
49 | O=c1[nH]c(-c2cccc(F)c2)cc2cc(F)ccc12 | 21.9% (inactive)
50 | Cc1ccccc1NC(=O)c1sc2nc(C)c(C(C)O)cc2c1N (centres undefined) | 47.9% (inactive)
51 | O=C1NN(c2ccccc2)C(c2ccc(Cl)cc2)N2CCC[C@H]12 (some centres undefined) | 84.5% (inactive)
52 | COc1ccc(Nc2cc(NC(=O)CNc3cc(OC)c(Cl)c(OC)c3Cl)ncn2)cc1 | -1.25% (active)
53 | O=C(Nc1nc(-c2ccccc2Cl)cs1)c1cc(-c2ccc(Br)cc2)nc2ccccc12 | 22.6% (inactive)
54 | Cn1cc(-c2ccc3c(c2)ncn3-c2ccc(CC(=O)Nc3cc(C(C)(C)C)on3)cc2)cn1 | -47.1% (active)
55 | CCOC(=O)CC[C@H](NC(=O)c1ccc(NC)c2ccccc12)C(=O)OCC | 91% (inactive)
56 | CCO/C=N/S(=O)(=O)c1cc2c(cc1Cl)NC=NS2(=O)=O | 106% (inactive)

Row | SMILES | growth
57 | C#Cc1ccccc1NC(=O)c1sc2nc3c(cc2c1N)CCCCC3 | 94.1% (inactive)
58 | COc1ccc(NC(=O)Nc2ccc(Nc3nc(C)cc(Nc4ccc(C)cc4)n3)cc2)cc1 | 107% (inactive)
59 | C[C@]12CC[C@@H]3c4ccc(O)cc4CC[C@H]3[C@@H]1C[C@H](O)C2 | 44.6% (inactive)
60 | O=CN1N=C(c2ccc(Cl)cc2)CC1c1cccc(Nc2ccnc3cc(C(F)(F)F)ccc23)c1 (centres undefined) | 58.6% (inactive)
61 | O=[N+]([O-])c1ccc(N=Nc2c(O)c(N=Nc3cc([N+](=O)[O-])cc([N+](=O)[O-])c3O)cc(N=Nc3cc(S(=O)(=O)O)cc4cc(S(=O)(=O)O)cc(O)c34)c2O)cc1 | 107% (inactive)
62 | CCOCc1nc2ccccc2c(=O)[nH]1 | 105% (inactive)
63 | Nc1n[nH]c2cccc(C#Cc3cccc(NC(=O)c4cc(N5CCOCC5)cc(C(F)(F)F)c4)c3)c12 | -5.08% (active)
64 | COc1ccc2[nH]c(=O)c(/C=C/C(=O)c3ccccc3OC)cc2c1 | 21.7% (inactive)
65 | N#Cc1c(-c2ccc(F)cc2)nc(N/N=C/c2cccc(O)c2)nc1N1CCOCC1 | 78.7% (inactive)
66 | COc1ccc2[nH]c3nc4cnccc4cc3c2c1 | 114% (inactive)
67 | COc1cc2c(cc1OC)C(Sc1ccc(Cl)cc1)c1c(nc(N)c(C#N)c1N)O2 (centres undefined) | 66.4% (inactive)
68 | C=C1C(=O)O[C@H]2[C@H]1CCC(/C=N/c1ncc(Br)cc1N)=C\CC[C@@]1(C)O[C@@H]21 | 78% (inactive)
69 | CCCCC1=c2c([nH]c3ccc(OC)cc23)=NC2C=CC=NC12 (centres undefined) | 94.9% (inactive)
70 | COc1ccc(-c2nc(C#N)c(NCC(c3ccc(Cl)cc3)N3CCCCC3)o2)cc1 (centres undefined) | 108% (inactive)
71 | CCC[S@@](=O)c1ccc2nc(NC(=O)OC)[nH]c2c1 | 87.6% (inactive)
72 | CCSc1nc(Cl)c(C#N)c(-c2ccc(F)cc2)n1 | 92.3% (inactive)
73 | Cc1cccc(C)c1NC(=O)CN(CC(C)C)CC(O)COc1ccccc1 (centres undefined) | 63.8% (inactive)
74 | CCOC(=O)c1ccc(Nc2ncnc3ccc(NC(=O)c4ccccc4)cc23)cc1 | 106% (inactive)

Reference: PubChem BioAssay (NCI)
